# Data taken from PubChem BioAssay (NCI).
# This is part of a sample that, as a whole, favours compounds with a hit. Of some 83,000 tested, about 20% had one in any assay.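 In brief: 96-well plates, 48 h treatment, single concentration, percent growth endpoint.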 Values without a mark were called inactive. The source made the active and inactive calls.
# System: RPMI-8226 leukemia
# Test: NCI-60 one-dose screen, 48 h (100 = growth as untreated, 0 = no growth, -100 = all killed)
# Details: 10 µM unless noted
# Method: Growth inhibition of the RPMI-8226 human tumor cell line is measured as a screen for anti-cancer activity. Cells are grown in 96 well plates and exposed to the test compound for 48 hours. Compounds are tested at a single concentration, which is 10^-5 M for most compounds. The reported endpoint is percent growth (GI% or GIPRCNT), where numbers from 0 - 100% represent growth inhibition, and numbers from -100% - 0 represent cell death. For example, a value of 40 represents 60% growth inhibition. A value of 0 means no net growth occurred over the course of the experiment. A value of -40 indicates 40% of cells at the beginning of the experiment died by the end of the experiment. A value of -100 means all cells are dead at the end of the experiment.
# NCI-60 Human Tumor Cell Lines Screen was performed using the standard one-dose NCI protocol, which is described in more detail at https://dtp.cancer.gov/discovery_development/nci-60/default.htm.
# Compounds with GIPRCNT values below 10 were considered active. Activity score was based on GIPRCNT using the following formula: […]
# Score is 0 for GIPRCNT values of 100 or above, 50 for GIPRCNT values of 0, and 100 for GIPRCNT values of -100.
row,SMILES,growth
1,CC(C)C(C(=O)CCN(C)C)c1ccc(Cl)cc1 (stereo not given),67.5%
2,COc1ncc(-c2ccc3ncnc(Nc4cccc(Cl)c4)c3c2)cc1NS(=O)(=O)CCN1CCOCC1,12.7%
3,CNC(=O)c1cc(Oc2ccc3c(c2)sc2nc(-c4ccc(Cl)cc4)cn23)ccn1,92.4%
4,COC(=O)C(CC(=O)c1ccc(-c2ccccc2)cc1)c1ccccc1 (stereo not given),88.3%
5,C=C1C(=O)O[C@H]2[C@H]1CC/C(Cn1cc(-c3ccsc3)nn1)=C\CC[C@@]1(C)O[C@@H]21,-43.2% (active)
6,COc1ccc(-c2nc3sccn3c2-c2ccnc(NCCCNS(=O)(=O)c3ccc4ccccc4c3)n2)cc1,54.9%
7,COc1cc(C(=O)OCCCCCCCCCCC[P+](c2ccccc2)(c2ccccc2)c2ccccc2)ccc1O,-9.32% (active)
8,COc1cccc(-n2cc(-c3nc(Cl)c4ccccc4n3)nn2)c1,97.7%
9,CSc1nc(-c2cc3ccccc3o2)cc(-c2ccc(Cl)cc2)c1C#N,26.6%
10,O=C(O)C(Cc1ccccc1)N1C(=O)/C(=C/C(Cl)=C/c2ccc([N+](=O)[O-])cc2)SC1=S (stereo not given),-6.22% (active)
11,COc1ccc(C(=O)c2cc(OC)c(OC)c(OC)c2)cc1/C=C/C(=O)c1ccc(O)cc1,9.18% (active)
12,COc1cc(C(=O)/C=C/c2cc(C(=O)c3cc(OC)c(OC)c(OC)c3)ccc2OC)ccc1N,-9.87% (active)
13,CN(C)c1ccc(/C=C\N=Nc2ccc(Br)cc2)cc1,50.2%
14,O=c1c2cccc3c(Nc4ccc(F)cc4)ccc(c32)c2nc3ccccc3n12,57.4%
15,C=CCOc1ccc(/C(O)=C2\C(=O)C(=O)N(c3nccs3)C2c2ccccc2F)cc1 (stereo not given),136%
16,C[N+](C)(C)c1ccc(CC2c3ccccc3-c3ccccc32)cc1,68.6%
17,CCCn1c(=S)sc2c(Cl)nc(C)nc21,99.1%
18,CCOC(=O)c1cc(/C(=N\O)c2cc(OC)c(OC)c(OC)c2)n2cc(C)cc(C)c12,17.6%
19,OCc1c(-c2ccccc2)nc2sccn12,111%
20,CC1=C(C#N)C(C)(C)C(C#N)=C(C)N1,98.3%

row,SMILES,growth
1,O=C(NCCCN1CCN(CCCNC(=O)C2CCCCC2)CC1)C1CCCCC1,93.3%
2,Cn1c(-c2nonc2NC(=O)c2ccc(F)cc2)nc2ccccc21,106%
3,C#CCN1C(=O)/C(=c2\sc3n(c2=O)NC2C(N=3)N(CC)C(=O)N2CC)c2ccccc21 (stereo not given),59.3%
4,Nc1c(C(=O)Nc2ccccc2)sc2nc3c(cc12)CN(Cc1ccccc1)CC3,79.6%
5,CC(C)(C)OC(=O)N1C/C(=C\c2cccs2)C(=O)/C(=C/c2cccs2)C1,55.4%
6,O=C(Nc1ccc(F)cc1)c1cc([N+](=O)[O-])ccc1O,32.4%
7,c1ccc([P+](CCC[P+](c2ccccc2)(c2ccccc2)c2ccccc2)(c2ccccc2)c2ccccc2)cc1,1.19% (active)
8,COc1ccc(OC)c(-c2ccc(-c3ccccc3N)c3[nH]c4ccccc4c23)c1,70.3%
9,CCN1C(=S)N(CC)C2Nn3c(s/c(=C4\C(=O)N(C)c5ccccc54)c3=O)=NC21 (stereo not given),36.8%
10,O=C(/C=C/CN1CCCCC1)Nc1cc2c(Nc3ccc(F)c(Cl)c3F)ncnc2cc1OCCOC(F)F,12.7%
11,CCN(C(=O)c1cc2ncccc2[nH]1)[C@H]1CCC[C@@H](NCc2cccc(F)c2)C1,91.8%
12,O=C(/C=C/c1ccccc1)n1c(-c2ccc(Cl)cc2)nc2ccccc21,-31.1% (active)
13,O=C(O)c1cccc([N+](=O)[O-])c1/C=C/c1ccccc1,105%
14,CC(=O)Nc1nc(C(=O)N2N=C(C)/C(=C/c3ccc(Cl)cc3)C2=O)cs1,103%
15,CN1CCN(CCCOc2ccc3nc(Nc4ccc(C(F)(F)F)c(Cl)c4)ccc3c2)CC1,-6.92% (active)
16,O=C(CN1CCOCC1)Nc1ccc(-c2nc3ccccc3s2)cc1,94%
17,C=C1C(=O)O[C@H]2[C@H]1CC/C(COC(=O)NCCc1cccc(OC)c1)=C\CC[C@@]1(C)O[C@@H]21,25.1%
18,CC(C)[C@H](CO)Nc1nc(Nc2ccc(C(=O)NCCNS(=O)(=O)c3cccc4c(N(C)C)cccc34)c(Cl)c2)c2ncn(C(C)C)c2n1,-41.9% (active)
19,COc1ccc(/C=C/C(=O)c2ccc(NC(=O)CN3CCN(c4cc5c(cc4F)c(=O)c(C(=O)O)cn5C4CC4)CC3)cc2)cc1,92.6%
20,COc1ccccc1CNCCCN1C(=O)c2ccc3c4c(ccc(c24)C1=O)C(=O)N(CCCNCCCCNCCCCN)C3=O,17.3%
